Shiga toxin inh: A qHTS for Small Molecule Inhibitors of Shiga Toxin | Vero cells, Shiga toxin protein synthesis inhibition reporter | inhibition, % at 38.7 µM | actives 9.2% (n = 290,000) | AID 2315, 2010; in the data active = inhibition mostly above about 28%, no sharp cut-off; inactive = mostly below about 43%; also: 0% is about no effect
Cycloheximide cs: Cycloheximide Counterscreen for Small Molecule Inhibitors of Shiga Toxin. cell reporter, cycloheximide protein synthesis inhibition counterscreen. max response, %. actives 12% (n = 300,000). AID 2314, 2010; in the data active = max response mostly above about 13%, no sharp cut-off; inactive = mostly below about 14%; also: read at 38.3 µM for the half of the compounds with a filed dose; 0% is about no effect
Marburg entry inh: qHTS for inhibitors of binding or entry into cells for Marburg Virus. actives 1.8% (n = 300,000). Marburg virus pseudotyped entry inhibition, cell reporter. Potency, µM (doses to about 37.8 µM), for inactives: top-dose activity change, negative = inhibition, hits mostly inhibitors. AID 540276, 2011; calls by dose curve; tested in HEK293 cells; also: potency is read from the fitted curve at half-maximal effect; % is scaled to controls: 0 for no effect and ±100 for the full control effect
AMA1 RON2 block: qHTS for Inhibitors of AMA1-RON; Towards Development of Antimalarial Drug Lead: Primary Screen; AlphaScreen AMA1-biotinylated RON2 peptide binding; Potency, µM (top dose mostly 58.2 µM), for the others: top-dose activity change, negative = inhibition, actives largely listed as inhibitors; actives 0.2% (n = 360,000); AID 720542, 2013; active = well fitted inhibition curve with a large enough effect; inconclusive = small, poorly fitted or top-dose-only effect; inactive = no such curve, though single readings can be large or run the other way;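 also: potency is read from the fitted curve at half-maximal effect; 0% = vehicle wells and -100% = peptide control; nearly all actives have a fitted effect of over 45% in size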
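AMA1 (3D7) with his tag at 25 nM final met compounds first, then biotinylated RON2 peptide at 25 nM; detection used donor plus acceptor beads, 10 µg/mL apiece, read by AlphaScreen after 30 min at room temperature.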
Lassa entry inh: qHTS for Inhibitors of binding or entry into cells for Lassa Virus; actives 1.2% (n = 300,000); Potency, µM (highest dose often 37.9 µM), for the others: top-dose activity change, negative = inhibition, usual class: inhibitors; AID 540256, 2011; Lassa virus pseudotype entry inhibition, cell reporter; calls by dose curve; tested in HEK293 cells; also: potency is read from the fitted curve at half-maximal effect; % is scaled to controls: 0 for no effect and ±100 for the full control effect; nearly all actives have a fitted effect of over 50% in size
An asterisk follows results filed as active; ? = inconclusive; . = no result given; [ ] = dose if it differs, or a comment. The sample as a whole holds a higher share of hits than the screen did.

SMILES	Shiga toxin inh	Cycloheximide cs	Marburg entry inh	AMA1 RON2 block	Lassa entry inh
O=C(NCc1ccccc1)c1ccccc1C(=O)c1ncc[nH]1	10.7	-2.6	7.3%[46.1 µM]	30.4%	-18.4%
COCCCNC(=O)c1c(NC(=O)c2cc(=O)c3ccccc3o2)sc2c1CCCC2	.	.	0.2%[46.1 µM]	.	2.8%[46.1 µM]
COc1ccc(C(=O)NCCCNC(=O)c2cnccn2)cc1Br	-17.9	-4.0	10.2%[46.1 µM]	-5.3%	-2.9%
O=C(COc1ccc(Cl)cc1Cl)Nc1ccccc1F	.	.	-47.6%	37.5%	7.08µM*
CCOCCc1nnc(NC(=O)C(=O)c2cc(C)n(-c3cccc(Cl)c3)c2C)s1	.	.	1.3%[46.1 µM]	.	-4.6%[46.1 µM]
CCN(CC)S(=O)(=O)c1cccc(N=Nc2sc(N)nc2C)c1	-7.5	-4.3	.	10.4%	.
CCc1nnc(NC(=O)c2cccc(C(=O)Nc3nnc(CC)s3)n2)s1	-15.8	-7.5	?	65.1%	?
O=C(NCCc1ccccc1C(F)(F)F)c1cc(COc2ccccc2)on1	.	.	.	22.7%	.
COc1ccc(-c2cc(C(F)F)n3ncc(C(=O)Nc4cc(C)on4)c3n2)cc1	15.1	27.7*	?	10.2%	8.2%
O=C(NN=C1CCCCCC1)c1cc2ccccc2cc1O	17.7	7.6	.	156.5%	.
CCOc1ccc(NC(=S)NC(=O)c2cnn(CC)c2)c([N+](=O)[O-])c1	-7.9	0.8	-11.8%[46.1 µM]	-3.8%	-23.1%[46.1 µM]
O=C(OCC(=O)N1CCc2ccccc21)c1n[nH]c(=O)c2ccccc12	.	.	.	2.8%	.
COC(=O)c1ccc(/C=N\N2CCN(c3ccccc3)CC2)cc1	117.6*	21.0*	.	-14.5%	.
Cc1ccc(NC(=O)CN2C(=O)N/C(=C/c3cc(C)n(-c4ccc(C(=O)O)cc4)c3C)C2=O)cc1	84.5*	32.6	?	5.6%	-0.1%
CCCCN(C)c1c(C)nc2ccc(C(=O)NCc3ccc4c(c3)OCO4)cn12	.	.	.	-25.5%	.
CCc1nc(NC[C@H]2CCCO2)c(C#N)c2c1COC(C)(C)C2	.	.	4.8%[46.1 µM]	.	.
COC(=O)C[C@H]1CC[C@@H](NC(=O)Nc2ccc(C(F)(F)F)cc2)[C@@H](CO)O1	.	.	.	-0.4%	.
CCCCOc1ccc(CCC(=O)N/N=C/c2ccco2)cc1	10.8	11.8*	1.7%[46.1 µM]	-11.8%	?
COc1ccc(C(=O)NCc2nnc(SCC(=O)Nc3nc4ccccc4s3)o2)cc1OC	20.3	-4.0	?	66.2%	10.7%
Cc1ccc2nc(N3CCN(Cc4ccc(F)cc4)C3=O)c(C)cc2c1	40.9	20.0*	-7.7%[46.1 µM]	-18.7%	?
CCCCn1cnc2c(cnn2-c2ccc(Cl)cc2)c1=O	18.3	10.8*	-0.3%	1.6%	-29.9%
O=C(NCCCCc1ccccc1)Nc1ccc(F)cc1	31.1*	11.2	.	-12.1%	.
O=C(CC1C(=O)NCCN1Cc1c(F)cccc1Cl)NCCCn1cccn1 (stereo not given)	10.5	-0.8	.	-14.2%	.
CCCCN(C)C(=O)c1ccc2c(c1)S(=O)(=O)c1ccccc1C2=O	-16.2	5.4	26.4%[46.1 µM]	76.8%	-25.3%[46.1 µM]
C/C(Cn1nnc([N+](=O)[O-])n1)=N\NC(=O)c1ccc(C)cc1	81.8*	43.4*	?	72.3%	?
SMILES	Shiga toxin inh	Cycloheximide cs	Marburg entry inh	AMA1 RON2 block	Lassa entry inh
Cc1ccccc1C1=NC(c2ccc(F)cc2F)ON1 (stereo not given)	85.5	30.4*	23.5%	2.7%	25.5%
O=S(=O)(c1cccs1)N1CCC(CO)(Cc2ccc(Cl)cc2)CC1	-1.4	1.1	7.94µM*	4.0%	?
Cc1cccc(OCC(=O)Nc2ccc3nc(C)sc3c2)c1	62.9*	9.8	.	23.9%	.
CCc1ccccc1NC(=O)C1CCCN(c2ncnc3onc(C)c23)C1 (stereo not given)	.	.	.	.	3.0%[46.1 µM]
O=C(c1ccccc1)c1ccc(OCCO)cc1	38.2*	15.9	.	8.6%	.
Brc1ccc(-c2ncc(-c3ccccc3)cn2)cc1	135.9*	45.8*	?	3.5%	?
Cc1ccc(-c2nc(NCc3ccco3)n(S(C)(=O)=O)n2)cc1	-8.0	-1.8	22.1%[46.1 µM]	0.1%	-0.5%
O=C(NCCCn1ccnc1)c1cc(-c2ccc3c(c2)OCO3)on1	22.0*	11.8*	11.2%	-13.7%	0.2%
CC(=O)Nc1ccc(S(=O)(=O)Nc2cccc(-c3csc(C)n3)c2)cc1	8.4	-2.5	?	9.2%	-20.2%[46.1 µM]
O=C(COc1ccc(Br)cc1Br)NC(=S)Nc1cccc(CO)c1	86.6*	97.4*	?	68.2%	-18.5%
O=C(Nc1nccs1)c1cn2ccccc2n1	-19.2	10.5	.	108.6%	.
O=C(Nc1nc2ccccc2[nH]1)c1ccc([N+](=O)[O-])cc1	91.6*	28.2*	-27.1%[46.1 µM]	112.3%	-22.6%
COc1ccc(C(=O)/C=C/c2ccc3c(c2)OCCO3)cc1	92.2*	30.9*	-12.8%	-14.2%	-14.9%
COc1ccc(CNC(=O)CCn2cccn2)cc1	.	.	.	.	-13.6%[46.1 µM]
O=C1CC(C(=O)Nc2ccc(Cl)cc2)n2ncnc2N1 (stereo not given)	35.8	-2.6	?	5.5%	0.6%
CCn1c(C)nc2cc(C(=O)OC(C(F)(F)C(F)F)C(F)(F)C(F)F)ccc21	70.3*	45.5*	14.1µM*	2.6%	?
O=S(=O)(Cc1ccc(Cl)cc1)Nc1ccc(Cl)cn1	25.1*	11.1	?	-13.0%	10.4%
S=C1NC2(CCCC2)Nc2ccccc21	102.8*	38.3*	10.4%	-2.7%	-4.0%
O=C(CCCOc1ccc(Cl)cc1)NC1CCCCC1	.	-2.3	.	7.6%	.
COc1ccc(-c2[nH]ncc2/C=N/NC(=O)c2cccc([N+](=O)[O-])c2)cc1OC	-9.1	-1.8	17.7%	64.4%	-7.1%
CC(C)CN(CC(C)C)C(=O)c1cccc(S(=O)(=O)N2CCc3ccccc32)c1	-4.3	-2.8	?	-1.8%	.
CC(=O)N1CCc2cc(S(=O)(=O)NC(Cc3ccccc3)C(=O)NCc3ccccc3Cl)ccc21 (stereo not given)	.	.	-4.1%[46.1 µM]	.	5.4%[46.1 µM]
C=C(C)C(=O)CP(=O)(OCC)OCC	.	.	-3.0%[14.2 µM]	.	.
O=C(Nc1ccc2c3c(cccc13)CC2)c1ccc(Br)o1	7.3	23.2	16.8%	2.5%	18.3%
C#CCSC1=C(C#N)[C@@H](c2cccs2)C(C(=O)OCC)=C(C)N1	.	.	-0.4%	.	.
C/C(=N/NC(=O)c1ccoc1C)C12CC3CC(CC(C3)C1)C2	5.2	38.6*	17.7%	4.3%	12.0%
CCS(=O)(=O)Nc1ccc(C2=NN(C(=S)Nc3ccccc3)C(c3ccco3)C2)cc1 (stereo not given)	18.1	18.0*	?	38.5%	?
COc1ccccc1Nc1ncnc2c1nc1n2CCCC1	.	.	.	.	22.8%[46.1 µM]
Cc1cc(NC(=O)C23CCC(C)(c4nc5cc(Cl)c(Cl)cc5nc42)C3(C)C)no1 (stereo not given)	.	.	3.8%	.	.

Bioassay records as filed in PubChem BioAssay.
